Several values for one entry are separate records, joined by “and”; a condition that tells them apart may be missing. Identical values can stand only once. Results filed as inconclusive are left out. A call without a number means that no potency is given here. Activity calls are given as the source filed them. The call rests on the fitted dose curve; in most records, active means well fitted curve in the direction sought with a large enough effect; inconclusive means small, poorly fitted or top-dose-only effect, or another doubt; inactive means no such curve, though single readings can be large; an effect the other way counts as inactive or inconclusive.
How the values were obtained:
[1] = qHTS for Inhibitors of Ubiquitin-specific Protease USP2a Using CHOP2 as the Reporter: Cytotox Assay (AID 652170); further: nearly all actives have a fitted effect of over 70% in size; further: potency means the concentration at half of the fitted maximal effect
In short: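 Cytotoxicity read as ATP luminescence (CellTiter-Glo) after 72 hr compound treatment at 37 deg C. Cells: HCT116, 600/well in DMEM plus 10% FBS. Normalization between DMSO-treated cells and cell-free wells.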

[2] = biological target: Ubiquitin carboxyl-terminal hydrolase 2 (Homo sapiens) (UniProt O75604); test: qHTS for Inhibitors of Ubiquitin-specific Protease USP2a Using CHOP2 as the Reporter: K484 Substrate (AID 652173);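 further: cleavage of internally quenched K48 di-ubiquitin substrate measured as rising fluorescence over time; nearly all actives have a fitted effect of over 70% in size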; further: potency means the concentration at half of the fitted maximal effect
Ubiquitin carboxyl-terminal hydrolase 2 (Homo sapiens), sequence (O75604 whole entry, looked up): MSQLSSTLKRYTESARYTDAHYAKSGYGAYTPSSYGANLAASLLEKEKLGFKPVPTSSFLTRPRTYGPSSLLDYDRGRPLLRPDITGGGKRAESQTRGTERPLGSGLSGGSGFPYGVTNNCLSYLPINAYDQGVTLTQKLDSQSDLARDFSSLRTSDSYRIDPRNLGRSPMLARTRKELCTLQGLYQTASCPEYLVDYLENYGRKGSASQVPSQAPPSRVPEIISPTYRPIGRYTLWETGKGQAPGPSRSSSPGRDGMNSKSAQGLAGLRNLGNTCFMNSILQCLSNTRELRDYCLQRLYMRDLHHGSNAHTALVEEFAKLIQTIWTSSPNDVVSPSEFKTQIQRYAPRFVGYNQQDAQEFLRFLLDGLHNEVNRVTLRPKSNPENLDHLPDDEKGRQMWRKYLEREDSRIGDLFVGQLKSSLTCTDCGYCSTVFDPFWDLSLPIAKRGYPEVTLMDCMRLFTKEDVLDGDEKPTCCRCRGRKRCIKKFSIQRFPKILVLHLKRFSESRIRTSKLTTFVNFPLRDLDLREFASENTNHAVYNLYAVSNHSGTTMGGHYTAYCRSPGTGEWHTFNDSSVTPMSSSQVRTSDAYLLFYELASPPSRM
In short: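 Kinetic fluorescence (Ex 525/Em 598) tracked cleavage of an internally quenched K48 di-ubiquitin substrate, added as a 100 nM solution. The enzyme was added as a 5 nM USP2 solution before compound pinning, with no-enzyme controls. Buffer: Tris pH 8, beta-mercaptoethanol, CHAPS.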

[3] = qHTS for Inhibitors of Ubiquitin-specific Protease USP2a Using CHOP2 as the Reporter: K633 Counterscreen (AID 652168); further: series mostly up to about 57 µM
In short: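 Detection-system control: fluorescence of K48-linked DiUb-4IQF substrate (100 nM as added) tracked over time, Ex 525/Em 598, with pinned compounds and no enzyme, in pH 8 Tris buffer containing beta-mercaptoethanol and 0.05% Chaps.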

Compound	Potency [1]	Potency [2]	outcome [3]
Cc1ccc(S(=O)(=O)Nc2ccccc2C(=O)Nc2ncc(-c3ccccc3)o2)cc1	4690 nM (active)	2.43 µM (active)	
Cc1ccc(NC(=O)c2cc(-c3ccc(C)c(C)c3)nc3ccccc23)cc1	inactive		
Cc1ccc(S(=O)(=O)Nc2cnccc2C(=O)Nc2nc(-c3cccc(Cl)c3)cs2)cc1		2.17 µM (active)	inactive
Cc1ccc(S(=O)(=O)Nc2cc([N+](=O)[O-])ccc2C(=O)Nc2nc(-c3ccccc3)cs2)cc1		0.968 µM (active)	inactive
Cc1ccc(S(=O)(=O)Nc2ccccc2Nc2nc(-c3ccccc3)cs2)cc1	inactive	3.85 µM (active)	
Cc1ccc(-c2cc(C(=O)Nc3ccc(C(N)=O)cc3)c3ccccc3n2)cc1C		21.7 µM (active)	inactive
Cc1ccc(S(=O)(=O)Nc2cnccc2C(=O)Nc2nc(-c3cccc(F)c3)cs2)cc1		1.37 µM (active)	inactive
Nc1ccc(S(=O)(=O)Nc2cnccc2C(=O)Nc2nc(-c3ccccc3)cs2)cc1		17.2 µM (active)	inactive
Cc1ccc(-c2cc(C(=O)Nc3ccc(S(=O)(=O)Nc4ccncc4)cc3)c3ccccc3n2)cc1C	inactive	9.68 µM (active)	
CNS(=O)(=O)c1ccc(NC(=O)c2cc(-c3ccc(C)c(C)c3)nc3ccccc23)cc1	inactive	4.85 µM (active)	
Cc1ccc(S(=O)(=O)Nc2cnccc2C(=O)Nc2nc(-c3ccccc3Cl)cs2)cc1		1.72 µM (active)	inactive
Cc1ccc(-c2cc(C(=O)Nc3ccc(S(N)(=O)=O)cc3)c3cccc(C)c3n2)cc1C		17.2 µM (active) and 6.85 µM (active)	inactive
Cc1ccc(S(=O)(=O)Nc2cnccc2C(=O)Nc2nc(-c3ccccc3F)cs2)cc1		2.17 µM (active)	inactive
Cc1ccc(S(=O)(=O)Nc2cnccc2C(=O)Nc2nc3ccccc3s2)cc1		3.43 µM (active)	inactive
Cn1cnc(S(=O)(=O)Nc2cnccc2C(=O)Nc2nc(-c3ccccc3)cs2)c1		19.3 µM (active)	inactive
CC(C)(C)NC(=O)N1CCC(C(=O)Nc2ccc([S+](=O)([O-])Nc3nccs3)cc2)CC1		inactive	inactive

Compound	Potency [1]	Potency [2]	outcome [3]
O=C(Nc1nc(-c2ccc(F)cc2)cs1)c1ccncc1NS(=O)(=O)c1ccccc1Cl		3.06 µM (active)	inactive
Cc1ccc(S(=O)(=O)Nc2cnccc2C(=O)Nc2nc(-c3ccc(Oc4ccccc4)cc3)cs2)cc1		2.17 µM (active)	inactive
O=C(O)C1CCC(C(=O)Nc2ccc([S+](=O)([O-])Nc3nccs3)cc2)CC1 (stereo not drawn)		inactive	inactive
Cc1ccc(S(=O)(=O)Nc2cnccc2C(=O)Nc2nc(-c3nc4ccccc4s3)cs2)cc1		1.72 µM (active)	inactive
Cc1ccc(S(=O)(=O)Nc2cnccc2C(=O)Nc2nc(-c3ccc4c(c3)CCCC4)cs2)cc1		2.17 µM (active)	inactive
Cc1ccc(S(=O)(=O)Nc2cnccc2C(=O)Nc2nc(-c3cc(Br)cs3)cs2)cc1		2.17 µM (active)	inactive
COc1cccc(-c2csc(NC(=O)c3ccncc3NS(=O)(=O)c3ccc(C)cc3)n2)c1		1.72 µM (active)	inactive
O=C(Nc1ccc(C(=O)Nc2nccs2)cc1)c1ccc2ccccc2c1	inactive	3.85 µM (active)	
CCCOC1CCC(C(=O)Nc2ccc([S+](=O)([O-])Nc3nccs3)cc2)CC1 (stereo not drawn)		inactive	inactive
Cc1ccc(-c2cc(C(=O)Nc3ccc(S(=O)(=O)Nc4ccccn4)cc3)c3ccccc3n2)cc1C	inactive	4.32 µM (active)	
Cc1ccc(-c2cc(C(=O)NCc3ccc(S(N)(=O)=O)cc3)c3ccccc3n2)cc1C	inactive	9.68 µM (active)	
Cc1ccc(S(=O)(=O)Nc2ncccc2C(=O)Nc2nc(-c3ccccc3)cs2)cc1		3.43 µM (active)	inactive
Cc1ccc(S(=O)(=O)Nc2cnccc2C(=O)Nc2cccc3ccccc23)cc1		7.69 µM (active)	inactive
O=C(Nc1nc(-c2ccccc2)cs1)c1ccncc1NS(=O)(=O)c1ccc2c(c1)CCC2		1.93 µM (active)	inactive
Cc1cccc(S(=O)(=O)Nc2cnccc2C(=O)Nc2nc(-c3ccccc3)cs2)c1		2.73 µM (active)	inactive
CCCc1ccc(-c2csc(NC(=O)c3ccncc3NS(=O)(=O)c3ccc(C)cc3)n2)cc1		1.53 µM (active)	inactive

From PubChem BioAssay (NCATS)
